Experimental data published in PubChem BioAssay AID602295 (Broad Institute, 2012).
The source made the active and inactive calls.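 Rule for the calls: active = every separate test run called active, meaning the signal drops and a potency is fitted within twice the top valid dose; inconclusive = runs disagree, poor fit, or flat partial inhibition; inactive = all runs inactive, flat, opposite direction or too weak.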

The compounds below were run against Mitogen-activated protein kinase 3 (Homo sapiens) (UniProt P27361) (assay: inhibition of MAPK3 kinase activity – biochemical, ADP-Glo luminescence, cherry pick, set 2, selectivity assay for Dyrk1A inhibitor NFAT project, dose response (AID 602295)). Conditions: ERK1 kinase, 120 min; series mostly up to 10 µM.
Chain of Mitogen-activated protein kinase 3 (Homo sapiens) (P27361 whole entry, looked up): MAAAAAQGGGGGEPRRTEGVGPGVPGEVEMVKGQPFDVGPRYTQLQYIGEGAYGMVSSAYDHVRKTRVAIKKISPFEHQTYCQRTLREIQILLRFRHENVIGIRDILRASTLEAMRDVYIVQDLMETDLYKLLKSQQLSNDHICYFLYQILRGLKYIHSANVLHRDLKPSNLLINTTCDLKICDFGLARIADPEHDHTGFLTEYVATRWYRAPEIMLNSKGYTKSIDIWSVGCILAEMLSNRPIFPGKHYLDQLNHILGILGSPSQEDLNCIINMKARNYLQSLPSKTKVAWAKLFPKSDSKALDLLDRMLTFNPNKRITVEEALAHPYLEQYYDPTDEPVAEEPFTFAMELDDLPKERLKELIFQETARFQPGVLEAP

outcome, inactive:
Clc1ccc(CNc2ccnc(-c3ccc4[nH]ncc4c3)n2)cc1Cl
Cc1nc(CNc2ncnc3ccc(-c4ccc5c(c4)OCO5)cc23)cs1
COc1cccc(NC(=O)c2sc(NC(=O)c3ccncc3)nc2C)c1
Clc1ccc(CNc2ncncc2-c2ccc3c(c2)OCO3)cc1
Clc1ccc(Nc2nccc(-c3ccc4c(c3)OCO4)n2)cc1
Clc1ccc(CNc2nccc(-c3ccc4cn[nH]c4c3)n2)cc1Cl
COc1ccc2c(c1)CCc1c-2n[nH]c1C(=O)O
O=C(Nc1nc2c(s1)CCCC2)c1ccc(N2C(=O)CCC2=O)cc1
Clc1ccc(CNc2cc(-c3ccc4c(c3)OCO4)ncn2)cc1
CC1Cc2ccccc2N1c1ncnc2nc[nH]c12 (centres undefined)
c1nc(NCC2CCCOC2)c2cc(-c3ccc4c(c3)OCO4)ccc2n1 (centres undefined)
c1coc(CCNc2ncnc3ccc(-c4ccc5c(c4)OCO5)cc23)c1
Clc1ccc(CNc2nccc(-c3ccc4c(c3)OCCO4)n2)cc1Cl
c1cc(-c2ccc3c(c2)OCO3)nc(Nc2ccc3c(c2)OCO3)n1
